Out of some 330,000 compounds screened, about 5,800 (1.8%) were called active.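 How the source made its calls: active means inhibition above about 50% at the single tested dose (limit read from the data); inactive means the rest.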 This excerpt belongs to a sample that is enriched for actives.
Biological target: Sentrin-specific protease 6 (Homo sapiens) (UniProt Q9GZR1)
Assay: SENP6 protease inhibitors, primary screen, biochemical, luminescence, uHTS (AID 2599);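 further: plate controls were DMSO wells with enzyme for no effect and DMSO wells lacking enzyme for full effect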
Conditions: Recombinant SENP6 catalytic domain, aminoluciferin luminescence; at 10 µM; stronger effect = higher value

Chain of Sentrin-specific protease 6 (Homo sapiens) (Q9GZR1 628-1112 limits assumed): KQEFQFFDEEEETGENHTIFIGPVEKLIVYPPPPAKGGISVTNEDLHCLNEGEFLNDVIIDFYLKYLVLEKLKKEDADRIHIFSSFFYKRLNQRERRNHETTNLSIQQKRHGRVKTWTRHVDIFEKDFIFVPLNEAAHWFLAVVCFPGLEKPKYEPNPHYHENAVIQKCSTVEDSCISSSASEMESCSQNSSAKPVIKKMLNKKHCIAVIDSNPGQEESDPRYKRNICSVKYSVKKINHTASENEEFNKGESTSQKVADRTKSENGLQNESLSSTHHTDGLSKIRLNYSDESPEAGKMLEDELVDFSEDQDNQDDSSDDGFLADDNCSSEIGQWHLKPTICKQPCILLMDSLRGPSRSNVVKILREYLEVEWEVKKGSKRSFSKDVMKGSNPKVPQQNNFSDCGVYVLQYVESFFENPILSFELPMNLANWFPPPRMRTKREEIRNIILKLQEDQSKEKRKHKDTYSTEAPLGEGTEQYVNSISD

SMILES | inhibition
CC(C)c1ccccc1OCC(O)CN(CC(O)COc1cccc2ccccc12)C(C)C (stereo unspecified) | -38.4% (inactive)
N/C(=N\OC(=O)c1cc(-c2ccccc2)nc2ccccc12)c1ccncc1 | -23.3% (inactive)
c1ccc(CN=C2Nc3ccccc3CS2)nc1 | 52.5% (active)
COc1ccc(CCNC(=O)CSCc2ccc(Br)cc2)cc1OC | 1.68% (inactive)
COc1ccc(CC(NC(C)=O)C(=O)NC2CCN(C(=O)C3CC3)CC2)cc1OC (stereo unspecified) | -9.43% (inactive)
CN(C(=O)c1c(Cl)cnn1C)C12CC3CC(CC(C3)C1)C2 | 5.39% (inactive)
CCc1noc(C)c1C(=O)Nc1nc2ccc(OC)cc2s1 | 59.6% (active)
Cc1cc(Nc2ccc(Br)cc2)nc2ccccc12 | 0.575% (inactive)
CSc1ccccc1NC(=O)c1cc(Cl)sc1Cl | -4.94% (inactive)
Cc1cccc(Nc2nc3c(S(=O)(=O)c4ccccc4)nnn3c3ccccc23)c1C | -2.12% (inactive)
Cc1ccc(NC(=O)c2sccc2C)cc1[N+](=O)[O-] | 82.7% (active)
COc1ccc([N+](=O)[O-])cc1N(CC(=O)Nc1ccccc1C(=O)N1CCOCC1)S(C)(=O)=O | -14.4% (inactive)
c1ccc(C[C@H]2CNCCN2CCC23CC4CC(CC(C4)C2)C3)cc1 | 1.32% (inactive)
C=CCN(CC=C)C(=O)COC(=O)c1n[nH]c2ccccc12 | -20.6% (inactive)
COc1ccc(OC)c(-c2csc(-c3cccs3)n2)c1 | -21.1% (inactive)
CC(C)(C)c1cc(C(=O)N/N=C/c2ccc([N+](=O)[O-])s2)n[nH]1 | 35.9% (inactive)
COc1ccc(CCNC(=O)C(=O)NCC2OCCN2S(=O)(=O)c2cccs2)cc1OC (stereo unspecified) | -6.36% (inactive)
CC(=O)c1c(C)[nH]c(C(=O)OCC(=O)NCCC(C)C)c1C | -9.8% (inactive)
COc1ccc(-n2nnnc2-c2nc3ccccc3s2)cc1 | 54.6% (active)
Cc1cccc(OC(=O)c2sc3ncn(C)c(=O)c3c2C)c1 | 52.6% (active)
COc1cc(SC)ccc1C(=O)Nc1nc(C)cs1 | 97.3% (active)
C/C(=N\NC(=O)c1ccc(C)cc1)C1C(=O)c2ccccc2C1=O | 92.3% (active)
O=C(N/N=C/c1ccsc1)c1cc(O)cc(O)c1 | 3.66% (inactive)
CCOc1ccc(NC(=O)COc2ccc(S(=O)(=O)N3CCCC3)cc2)cc1 | -19.8% (inactive)
CCN(CC)CCCNC(=O)COc1ccc2oc3c(c2c1)CCCC3 | -9.52% (inactive)
CCOC(=O)C(NC(C)=O)C(=O)Nc1ccc(OC)cc1 (stereo unspecified) | 4.26% (inactive)

SMILES | inhibition
c1ccc(Nc2nc(-c3ccncc3)cs2)nc1 | 88.8% (active)
CCCN1C(=O)C(Cc2nc3ccccc3c(=O)n2-c2ccccc2)c2cc(C)ccc21 (stereo unspecified) | -13.2% (inactive)
CN(C)C(=O)CSc1n[nH]c(-c2ccco2)n1 | 0.308% (inactive)
CCCCC(CC)CNC(=O)C(=O)C1C(=O)Nc2ccccc21 (stereo unspecified) | -18.1% (inactive)
CC(OC(=O)CCc1nc(=O)c2ccccc2n1C)C(=O)NCc1ccc2c(c1)OCO2 (stereo unspecified) | -15.7% (inactive)
CC(OC(=O)c1cc2ccccc2[nH]1)C(=O)N(C)c1ccccc1 (stereo unspecified) | -10.7% (inactive)
O=C1CCC(=O)N1c1ccc(NCCc2ccccc2F)c([N+](=O)[O-])c1 | 11.8% (inactive)
COc1ccccc1OCc1nc2ccccc2s1 | 94.1% (active)
COc1cccc(NC(=O)c2cc(S(=O)(=O)N3CCc4ccccc43)cn2C)c1 | 3.36% (inactive)
COc1cccc(C(=O)Nc2nnc(S(=O)(=O)N3CCCCC3)s2)c1 | 0.355% (inactive)
Cc1cccc(N)c1SC1CCCCC1O (stereo unspecified) | 14.9% (inactive)
COc1cc(/C=C/C(=O)OCC(=O)N2CCOCC2)ccc1OCC#N | 2.81% (inactive)
Cn1cccc1C(=O)OCC(=O)NCCc1ccccc1 | 2.46% (inactive)
Cc1cc(C(=O)Nc2nnc(C3CC3)s2)c(C)s1 | 76.1% (active)
O=C1N/C(=C/c2cccs2)C(=O)N1Cc1ccc(F)cc1 | -6.09% (inactive)
COC(=O)c1sc(NC(=O)c2ccc(OC)cc2OC)nc1C | 74% (active)
Fc1ccc2nc(Nc3nc4c(s3)CCCC4)sc2c1 | 34.4% (inactive)
COc1ccc(NC(=O)C2COc3ccccc3O2)cc1 (stereo unspecified) | 2.57% (inactive)
Cc1ccc(NC(=O)[C@H](Cc2ccccc2)NC(=O)C2CCNCC2)cc1 | -5.94% (inactive)
N=c1c2c3c(sc2ncn1N)CCCCC3 | -21.7% (inactive)
COc1ccc(Cl)cc1NS(=O)(=O)c1cccc(C(=O)NCC2CCCO2)c1 (stereo unspecified) | -6.29% (inactive)
O=[N+]([O-])c1ccccc1SNc1ccccn1 | -6.35% (inactive)
CCOC(=O)c1sc(NC(=O)c2ccncc2)nc1C | 97.5% (active)
O=C(COC(=O)c1ccc2c(c1)OCCO2)NCc1ccccc1Cl | 3.1% (inactive)
CCc1cccc(NC(=O)COC(=O)C2CCN(c3ccc(C(F)(F)F)cn3)CC2)c1 | 33.7% (inactive)
COc1ccccc1CC(=O)Nc1ccc(F)cc1F | -5.72% (inactive)

SMILES | inhibition
C=CCOc1ccc(C2/C(=C(\O)c3c(C)[nH]c(C(=O)OC)c3C)C(=O)C(=O)N2CCN(C)C)cc1 (stereo unspecified) | 9.74% (inactive)
Cc1noc(C)c1COc1ccc2ccc(=O)oc2c1 | -9.61% (inactive)
CCOc1ccc(N/C=C/C(=O)c2cc(OC)c(OC)c(OC)c2)cc1 | -7.87% (inactive)
COc1ccc([N+](=O)[O-])cc1NC(=O)CCc1ccccc1 | -1.66% (inactive)
Cc1nonc1NC(=O)c1oc2ccccc2c1C | 2.56% (inactive)
CCOc1cc(/C=C2\SC(N3CCCC(C)C3)=NC2=O)ccc1O (stereo unspecified) | 11.9% (inactive)
Cc1ccc(S(=O)(=O)N(C)C)cc1NC(=O)C(C)OC(=O)c1ccc2ccccc2n1 (stereo unspecified) | -0.065% (inactive)
CC(Sc1nnc(COc2ccccc2)n1-c1ccccc1)C(=O)O (stereo unspecified) | -16.5% (inactive)
CC(C)C(=O)Nc1cccc(C(=O)Nc2ccc3c(c2)OCO3)c1 | 33.6% (inactive)
CCCCCCC12CCC(C(=O)O)(CC1)CC2 | -27.4% (inactive)
O=C(Nc1nnc(S(=O)(=O)N2CCOCC2)s1)c1cccc(Br)c1 | 21.8% (inactive)
COc1ccccc1N=C(C)C1=C(O)COC1=O | -35% (inactive)
CCOC(=O)c1ccc(Nc2cc(C)nc3nc(C)nn23)cc1 | 3.17% (inactive)
Cc1ccc(C(=O)NNC2=Nc3cc([N+](=O)[O-])ccc3OC2)cc1 | -18.4% (inactive)
Cc1cccc(N=Nc2c(C)[nH]n(-c3ccccc3)c2=O)c1 | -17.2% (inactive)
COc1ccc(C(=O)Nc2cccc(S(C)(=O)=O)c2)cc1 | -10.8% (inactive)
CC(NC(=O)c1cccc(S(=O)(=O)N2CCc3ccccc3C2)c1)c1ccco1 (stereo unspecified) | -17.8% (inactive)
COc1cc(OC)cc(-c2nc(=S)n3ccsc3n2)c1 | -9.64% (inactive)
CC(OC(=O)CN1C(=O)COc2ccccc21)C(=O)NCc1ccc(F)cc1 (stereo unspecified) | -3.56% (inactive)
CCN(CC)S(=O)(=O)c1ccc(C)c(NC(=O)COc2ccc(Br)cc2Cl)c1 | 9.17% (inactive)
CCn1c(SCC(=O)Nc2cccc(F)c2)nnc1-c1cc2cc(Br)ccc2o1 | -0.574% (inactive)
Cc1ccc(S(=O)(=O)N(c2cccc(C)c2)C2CCS(=O)(=O)C2)cc1 (stereo unspecified) | 7.06% (inactive)
C=CCOc1ccc(/C=C2\SC(=S)N(CCC(=O)O)C2=O)cc1 | 100% (active)
CCN1CCN(C(=O)/C=C\C(=O)O)CC1 | -13.9% (inactive)
CCCc1cc(C(=O)Nc2ccc(Cl)cn2)cs1 | 86.5% (active)
CCCCC(CC)C(=O)Nc1ccc(Cl)cn1 (stereo unspecified) | 0.311% (inactive)

SMILES | inhibition
COc1ccc(NC(=O)c2cn(-c3ccccc3)nc2SC)cc1 | 0.083% (inactive)
CC(=O)Nc1nc(N(C)C)nc(N(C)C)n1 | -13.9% (inactive)
O=C(N/N=C\c1cc(Br)c(Br)o1)C1COc2ccccc2O1 (stereo unspecified) | -7.15% (inactive)
CN(Cc1nc2ccccc2s1)C(=O)c1ccc(F)cc1 | 2.3% (inactive)
CC(=O)Nc1ccc(OCCC[n+]2cccc(C(=O)[O-])c2)cc1 | -17.4% (inactive)
O=C(Cc1ccc(F)cc1)N1CCN=C1SCc1cccc([N+](=O)[O-])c1 | 4.91% (inactive)
CNC(=O)c1sc(NCc2ccccc2OC)nc1C | 8.32% (inactive)
O=C(O)c1ccc(N=NN2CCOCC2)cc1 | 17.8% (inactive)
O=C(OCc1ccccc1F)c1ccc2c(c1)OCCO2 | 95.5% (active)
COc1ccc(OC)c(C(c2nnnn2C(C)(C)C)N2CCc3ccccc3C2)c1 (stereo unspecified) | -3.29% (inactive)
CSCc1ccc(C(=O)Nc2cc(C)cc(C)c2)cc1 | 86% (active)
CCCCSc1nnc(-c2ccc(C)cc2)o1 | 50.8% (active)
COc1ccc(CCC(C)N2CCc3ccccc3C2)cc1 (stereo unspecified) | -16.3% (inactive)
O=C(N/N=C/c1ccc(Cl)c(Cl)c1)c1ccc2nc[nH]c2c1 | -7.64% (inactive)
Cn1c(N)c(C(=O)COC(=O)/C=C/c2ccc(OC(F)F)cc2)c(=O)n(C)c1=O | -13.8% (inactive)
O=C(c1ccccc1)N1N=C(c2ccccc2O)CC1c1ccc(Br)cc1 (stereo unspecified) | -41.6% (inactive)
COC(=O)c1ccc(NCC(=O)c2ccccc2)cc1 | 95.5% (active)
CC(C)Cc1cc(C(=O)NCCc2ccccc2)no1 | 13% (inactive)
Cc1c(C(=O)NCCN(C)C)oc2ccc(S(=O)(=O)N3CCCC3)cc12 | 4.61% (inactive)
Fc1ccccc1-c1cc2cc3c(cc2cn1)OCO3 | 75.8% (active)
Cc1noc(C)c1C(=O)Nc1ccccn1 | -8.05% (inactive)
Cn1nnnc1SCC(=O)Nc1cccc(S(=O)(=O)N2CCCCC2)c1 | -12.9% (inactive)
CC(C)CCNC(=O)c1ccc2c(Cl)c3c(nc2c1)CCC3 | 76.2% (active)

Reference: PubChem BioAssay AID2599 (Sanford-Burnham Center for Chemical Genomics, 2010)
